Assay results published in ChEMBL document CHEMBL3433997, “St. Jude Leishmania screening dataset” (2016).

What was measured:
Format in all cases: functional
[1] = target: Solute carrier family 2, facilitated glucose transporter member 1 (Homo sapiens) (UniProt P11166); assay: ST_JUDE_LEISH: Cytotoxicity at 2uM final concentration against transgenic Leishmania Mexicana promastigotes LmGLUT1 that are glucose transport deficient and complemented with the human glucose transporter GLUT1. Activity is measured by DNA content using SYBR green in vitro
[2] = target: Hexose transporter 1 (Plasmodium falciparum) (UniProt O97467); assay: ST_JUDE_LEISH: Cytotoxicity at 2uM final concentration against transgenic Leishmania Mexicana promastigotes LmPfHT that are glucose transport deficient and complemented with the Plasmodium falciparum hexose transporter. Activity is measured by DNA content using SYBR green in vitro
[3] = target: Glucose transporter (Leishmania mexicana) (UniProt O61059); assay: ST_JUDE_LEISH: Cytotoxicity at 2uM final concentration against transgenic Leishmania Mexicana promastigotes LmGT2 that are glucose transport deficient and complemented with the L. Mexicana glucose transporter 2. Activity is measured by DNA content using SYBR green in vitro

Sequence of Solute carrier family 2, facilitated glucose transporter member 1 (Homo sapiens) (P11166 whole entry): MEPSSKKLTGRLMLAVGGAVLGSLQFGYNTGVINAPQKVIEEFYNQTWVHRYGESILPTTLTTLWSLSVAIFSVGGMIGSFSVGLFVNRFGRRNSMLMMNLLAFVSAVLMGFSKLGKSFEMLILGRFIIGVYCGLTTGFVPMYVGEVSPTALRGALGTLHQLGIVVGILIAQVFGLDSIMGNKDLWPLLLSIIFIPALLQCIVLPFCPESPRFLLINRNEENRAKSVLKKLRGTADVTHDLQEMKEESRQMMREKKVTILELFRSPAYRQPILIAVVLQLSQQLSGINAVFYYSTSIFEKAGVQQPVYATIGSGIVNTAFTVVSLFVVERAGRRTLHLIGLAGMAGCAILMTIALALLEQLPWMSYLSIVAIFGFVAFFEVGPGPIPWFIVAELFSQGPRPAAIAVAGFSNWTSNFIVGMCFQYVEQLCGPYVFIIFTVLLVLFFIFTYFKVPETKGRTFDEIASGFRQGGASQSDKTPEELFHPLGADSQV

Compound	inhibition [1] [%]	inhibition [2] [%]	inhibition [3] [%]
CCN(CC)CCN(Cc1ccc(-c2ccc(C(F)(F)F)cc2)cc1)C(=O)Cn1c(CCc2cccc(F)c2F)c(C)c(=O)c2ccccc21	1.84	1.5	3.04
COc1ccc2nc(-c3ccc(C(=O)NCCCN4CCN(c5cc(Cl)ccc5OC)CC4)cc3OC)[nH]c2c1	2.79	1.93	3.01
COc1ccc2c(N/N=C/c3ccccc3[N+](=O)[O-])cc(C)nc2c1	3.18	2.75	2.99
COc1ccc(CNC(=O)NC2CCN(c3ccnc(Nc4ccc(OC)cc4)n3)C2)cc1 (stereo unspecified)	1.61	1.7	1.82
CO/C(=C\C=C\c1cc2cc(Cl)c(Cl)cc2[nH]1)C(=O)NCCCN1CCCC[C@H]1C	3.27	2.98	1.43
O=C(Nc1cccc(CN2CCCN(Cc3cccc(Cl)c3)CC2)c1)c1ccc(Br)cc1	7.66	7.39	9.96
O=C(/C=C/c1ccc(Cl)c(Cl)c1)NCCCCCN1CC[C@H](NC(=O)c2sc3ccccc3c2Cl)C1	5.64	3.45	-1.69
COc1cc2/c(=N/c3ccc(Br)cc3F)nc[nH]c2cc1OCC1CCN(C)CC1	-0.8	2.56	0.95
Cc1cccc2nc(-c3ccc(-c4cccc(CNCC5CCCO5)c4)cc3)[nH]c12 (stereo unspecified)	12.7	10.1	8.96
NC(=O)c1ccccc1OCC(=O)Nc1cccc(-c2cccc(-c3nc4ccccc4[nH]3)c2)c1	0.34	1.07	-4.32
COc1ccc2nc3cc(Cl)ccc3c(NCCCCNc3c4ccc(Cl)cc4nc4ccc(OC)cc34)c2c1	11.8	12.5	9.15
Cc1ccc(CNC(=O)[C@H](CC(C)C)Nc2cc(C)nc(Nc3ccccc3)n2)cc1	3.16	4.07	-0.24
CCC(Cc1ccccc1)c1cc(O)c(Cc2ccc(-c3ccccc3)cc2)c(=O)o1 (stereo unspecified)	2.42	2.07	0.95
Cc1nc2c(=O)sc3ccccc3c2n1Cc1ccccc1	0.4	7.03	-1.55
Cc1nn(-c2cccc(Cl)c2)c2c1C(C(=O)c1ccc3c(c1)OCO3)CC(=O)N2 (stereo unspecified)	-2.6	-0.95	-2.87
Cc1cnc(NCCc2ccc(F)cc2)nc1N[C@@H](CC(C)C)C(=O)Nc1ccccc1	5.17	4.05	4.26
CCCCCn1c(Sc2ccc(C#N)c([N+](=O)[O-])c2)nnc1-c1ccc(Cl)cc1	4.31	4.27	0.12
O=c1ccc(-c2nc3cc(Cl)c(Cl)cc3n2Cc2ccc(Cl)cc2Cl)c[nH]1	-0.54	-0.54	-0.93
O=C(CN1C(=O)CC1S(=O)(=O)Cc1ccco1)NCCCCCCc1ccc(F)cc1 (stereo unspecified)	-0.99	1.25	0.24
Cc1ccc(NC(=O)c2cc(S(=O)(=O)NC(C)(C)C)ccc2C)nc1	0.04	0.34	2.32
Oc1cccc(Nc2nc(NCc3ccco3)c3ccccc3n2)c1	19.6	12.2	4.1
CCCCCCCC1CC(CC(=O)Nc2ccnc3ccc(OC)cc23)CN1C(=O)OC(C)(C)C (stereo unspecified)	9.12	11.2	3.12
Cc1ccc2cc(NC(=O)c3cccc(C(=O)Nc4ccc5nc(C)ccc5c4)n3)ccc2n1	15.1	12.2	11.6
CCN(CCCN1CCCCC1)c1cc(C)nc(Nc2ccc(Br)cc2F)n1	0.13	2.96	1.34

Compound	inhibition [1] [%]	inhibition [2] [%]	inhibition [3] [%]
CC1(C)[C@H]2CC[C@@H](CNc3nc(NCCc4c[nH]cn4)nc(Nc4ccc5c(c4)OCO5)n3)[C@@H]1C2	2.49	0.99	0.68
COc1cc(F)c2nccc([C@@H](O)CN3CCC(NC(=O)OCc4ccccc4)C(F)C3)c2c1 (stereo partly specified)	11.6	16.3	3.75
CS(=O)(=O)c1ccc(CCNCc2ccc(-c3ccc(CN(C(=O)C4CC(=O)c5ccccc54)C4CCN(Cc5ccccc5)CC4)cc3)nc2)cc1 (stereo unspecified)	1.6	1.34	2.34
COc1ccc(CNC2CCN(C)CC2)cc1-c1ccc(S(=O)(=O)NCc2ccccc2)c(F)c1	-0.66	-0.53	-1.2
O=C(Nc1ccc(-c2nc3ccccc3[nH]2)cc1)c1ccc(N2CCOCC2)c([N+](=O)[O-])c1	-0.45	-0.76	-0.91
Cc1ccc(O)cc1Nc1c(C(N)=O)cnc2ccc(-c3cncs3)cc12	-2.06	-0.39	-1.28
Oc1c(Br)cc2oc3c(c2c1CNCc1ccccc1)CCCC3	-0.72	-0.92	-0.81
COc1ccc2cc(C(=O)Nc3ccc4c(c3)CCN(C3CCC3)CC4)ccc2c1	-2.16	2	3.8
CN1CCC(N2CCN(Cc3cccc(-c4cccc(-c5nc6ccccc6[nH]5)c4)c3)CC2)CC1	-4.87	0.09	-3.95
NC(=O)COc1c(C2CCN(CCCCNC(=O)c3ccc(-c4ccc(Cl)cc4)c(O)c3)CC2)ccc2c1CCCC2	-0.69	2.57	2.53
O=C(NCC1CCN(Cc2cccc(F)c2)C1)c1cc(-c2cccc(C(F)(F)F)c2)cs1 (stereo unspecified)	-1.66	-2.49	2.59
c1ccc(-c2cc(NCCCn3ccnc3)nc(-c3cccnc3)n2)cc1	2.2	3.19	0.94
Cc1cc(N(C)C)nc(Nc2ccc(NC(=O)c3ccccc3C)cc2)n1	11.4	17.1	5.05
CCN(CC)CCNc1ccc(Nc2ccnc3cc4ccccc4cc23)cc1	0.35	-0.38	3.92
Cc1ccc(-c2ccc(Cl)cc2Oc2cnc(N)nc2N)o1	1.95	2.44	0.26
CC(C)N1CCC(Oc2ccc(CN3CCN(C(c4ccccc4)c4ccc(Cl)cc4)CC3)cc2)CC1 (stereo unspecified)	6.88	3.12	2.61
C[C@@H](CC1CCCCC1)OC(=O)N(C)[C@H]1CCN(C#N)C1	14	8.54	8.86
Cc1[nH]c(C)c(-c2ccc(-c3cccc(C(F)(F)F)c3)nc2)c(=O)c1Br	9.61	8.1	6.29
O=C(C=CC(=O)N1CCCCC1)NCc1ccccc1	2.97	3.29	2
COc1ccc(-c2ccc(NC(=O)c3cccc(Cl)c3)cc2)cc1CN1CCC(O)CC1	14.6	15.5	12.4
COc1ccc(CNC(=O)c2cnc3c(O)cccc3c2Nc2cccc(NC(=O)c3ccc(-c4ccccc4)cc3)c2)cc1	76.8	79.7	64.3
Cc1cc(NS(=O)(=O)c2cccc(C(C)N3CCC(N4CCCC4)CC3)c2)ccc1C(C)C (stereo unspecified)	6.44	5.82	1.55
Cc1nc(C(=O)N2CCCC[C@H]2CNC(=O)c2ccc(-c3ccc(N4CCCC4=O)cc3C)cc2)c(-c2ccc(F)cc2)s1	-1.91	-0.31	4.58
COc1cc2nc(Nc3ccc(N4CCOCC4)cc3)nc(N)c2cc1OC	0.99	2.3	-0.6

Compound	inhibition [1] [%]	inhibition [2] [%]	inhibition [3] [%]
CCCCN1CCN(Cc2cccc(NC(=O)c3ccc(Cl)c(Cl)c3)c2)CC1	13.4	10.1	10.5
O=C(CCc1cccnc1)Nc1cccc(-c2ccc(-c3nc4cc(C(F)(F)F)ccc4[nH]3)cc2)c1	9.2	7.53	6.85
COc1ccc(CON2C(=N)N=C(N)NC2(C)C)cc1OC	-1.03	-1.38	-0.13
Cc1cc(N[C@@H](Cc2ccccc2)C(=O)Nc2ccccc2)nc(Nc2ccccc2)n1	5.97	5.91	-0.05
CC(Cc1ccc(NS(=O)(=O)c2ccc(CC(C)NCCc3cccc(Cl)c3)cc2)cc1)NCCc1cccc(Cl)c1 (stereo unspecified)	0.89	9.69	7.25
CCOC(=O)c1c(C)n(-c2ccccc2)c2ccc(OC(=O)COc3ccc(Cl)cc3Cl)cc12	7.5	6.74	6.97
Cc1cc(=NN=Cc2ccccc2Cl)c2cc(C(F)(F)F)ccc2[nH]1	-0.33	-0.65	1.27
O=C(Nc1ccc(N2CCNCC2)nc1)c1oc(-c2ccccc2)nc1C(F)(F)F	2.9	3.6	0.32
CC(=O)c1ccc(-c2ccccc2)s1	2.16	3.72	1.61
O=C(/C=C/c1ccc(Cl)cc1)NCCCCCN1CCCC(C(=O)Nc2ccc(F)c(Cl)c2)C1 (stereo unspecified)	2.06	1.34	2.38
FC(F)(F)Oc1ccc(Nc2cc(-c3ccncc3)nc(-c3cccnc3)n2)cc1	2.18	3.54	0.59
Cn1cncc1C(=O)Nc1ccc(-c2cccc(-c3nc4cc(F)ccc4[nH]3)c2)cc1	3.54	3.21	4.7
Cc1ccc(C(=O)Nc2cccc(-c3ccc(N4CCN(C)CC4)nn3)c2)cc1[N+](=O)[O-]	1.32	-0.23	-1.16
O=C(Nc1cccc(-c2cccc(-c3ccc(F)cc3)n2)c1)c1ccc([N+](=O)[O-])o1	9.83	11.4	1.35
O=C(/C=C/c1ccc(Cl)c(Cl)c1)NC1CCC(CN2CCC(c3c[nH]c4ccncc34)CC2)CC1 (stereo unspecified)	0.22	0.56	0.65
Cc1[nH]c(C)c(-c2ccc(OCCOc3ccc(C(F)(F)F)cn3)cc2)c(=O)c1Br	-0.58	1.5	-1.93
Cc1cc(OCCCN2CCCC2)ccc1NC(=O)COc1ccc(Cl)cc1C(=O)c1cc(C#N)cc(C(F)(F)F)c1	73	11.6	10.3
O=C(Nc1cccc(CN2CCN(Cc3cccc(O)c3)CC2)c1)c1cc2ccccc2s1	3.62	3.45	3.74
Cc1nc(N)nc(N)c1CCCOc1cccc(Cl)c1	7.39	7.51	-0.98
CC(Nc1ccc2c(c1)OCCO2)C(=O)Nc1cc(C(F)(F)F)ccc1N1CCOCC1 (stereo unspecified)	7.38	8.1	6.63
Cc1cc(N2CCCN(C)CC2)nc(Nc2ccc(Cl)cc2)n1	1.53	1.73	2.54
COc1cc(NCC(O)CNc2cc(OC)c3ccccc3n2)nc2ccccc12	33.2	12.5	4.93
Cc1ccc(Nc2ccnc3ccc(C(F)(F)F)cc23)cc1O	4.92	3.33	2.31
COc1ccc(C(=O)NCc2ccccc2-c2ccc(C(C)(C)C)cc2)cc1O	3.25	5.39	1.49
